# Test results published in PubChem BioAssay AID504895 (National Center for Advancing Translational Sciences (NCATS), 2011).
# Records with an inconclusive call do not appear. Entries that show only a call come without a potency. Activity calls are given as the source filed them. Calls follow the shape of the dose curve; as a rule, active = well fitted curve in the direction sought with a large enough effect; inconclusive = small, poorly fitted or top-dose-only effect, or another doubt; inactive = no such curve, though single readings can be large or run the other way.
# Biological target: Protein phosphatase EYA2 (Homo sapiens) (UniProt O00167)
# Sequence (O00167 whole entry, looked up): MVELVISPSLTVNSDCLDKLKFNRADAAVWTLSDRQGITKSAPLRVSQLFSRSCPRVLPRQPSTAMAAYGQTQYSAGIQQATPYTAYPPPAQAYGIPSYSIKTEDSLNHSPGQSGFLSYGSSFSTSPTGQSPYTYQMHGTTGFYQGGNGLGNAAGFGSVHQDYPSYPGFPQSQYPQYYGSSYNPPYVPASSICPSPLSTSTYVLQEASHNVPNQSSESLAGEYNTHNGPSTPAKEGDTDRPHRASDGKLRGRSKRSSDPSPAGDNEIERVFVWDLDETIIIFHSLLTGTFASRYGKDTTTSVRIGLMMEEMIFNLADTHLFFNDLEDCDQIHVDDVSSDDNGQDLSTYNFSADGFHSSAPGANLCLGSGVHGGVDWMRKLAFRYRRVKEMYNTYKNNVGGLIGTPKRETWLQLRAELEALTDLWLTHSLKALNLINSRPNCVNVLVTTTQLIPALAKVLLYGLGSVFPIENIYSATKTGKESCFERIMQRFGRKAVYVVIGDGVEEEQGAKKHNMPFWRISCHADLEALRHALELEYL
# Experiment: Inhibitors of Eya2ED: Hit Confirmation in Primary Screen
# Details: Recombinant Eya2ED, OMFP fluorescence phosphatase assay; series mostly up to 76.9 µM
# How it was run: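 Hits were retested as 12-point titrations. Compound sat 10 min at ambient with Eya2 (0.2 uM in dispense) in HEPES pH 7.5 buffer with NaCl, MgCl2, BSA and DTT, then OMFP substrate (50 uM in dispense) was added. Dephosphorylation was read by fluorescence at 485/525 nm after a further 10 min.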
row,SMILES,Potency
1,COc1ccc2oc(C(=O)OCC(=O)N3CCCCC3C)c(C)c2c1 (stereo unspecified),inactive
2,Oc1oc(C=Nc2ccc(F)cc2F)c2ccccc12,inactive
3,CCOc1ccccc1N(CC(=O)Nc1cc(OC)ccc1OC)S(C)(=O)=O,inactive
4,O=C(NC(=S)Nc1ccccc1N1CCCCC1)c1ccc(F)cc1Cl,inactive
5,COc1ccc(Cl)cc1CSc1ncn[nH]1,inactive
6,O=C(N/N=C/c1ccc(Sc2nc3ccccc3[nH]2)o1)c1ccncc1,inactive
7,O=C(Cc1coc2cc(O)ccc12)NNC(=O)c1ccc(Br)s1,inactive
8,O=C(COC(=O)c1cc(Cl)ccc1Cl)NC1CCCC1,inactive
9,CN1CC[n+]2cnc3ccccc3c21,inactive
10,O=C(COC(=O)c1cccnc1Cl)Nc1cc(S(=O)(=O)N2CCCCCC2)ccc1Cl,inactive
11,COc1ccc2c(c1)[C@H]1[C@H](CO2)[C@H](c2ccccc2)[C@]2(C)C(=O)Nc3ccc(F)cc3C(=O)N12,inactive
12,COc1ccc(NC(=O)CNc2cc(S(=O)(=O)N3CCOCC3)ccc2N2CCOCC2)c(OC)c1,inactive
13,Cn1c(=O)c(C(=O)Nc2ncccc2O)c(O)c2ccccc21,inactive
14,CC(C)Cc1nnc(NC(=O)c2cc3c(s2)CCC3)s1,inactive
15,CCCOc1ccc(C(=O)OCC(=O)c2c(N)n(C)c(=O)n(C)c2=O)cc1OC,inactive
16,O=C(CC(c1ccccc1)c1ccccc1)Nc1ccc(Cl)cn1,inactive

row,SMILES,Potency
1,Cc1cc(C(=O)Nc2ccc(N3CCCCC3)cc2)no1,inactive
2,NC(=O)Nc1ccc(C(=O)OCC(=O)NC2CCCCC2)cc1,inactive
3,COc1ccccc1OCCCCOc1ccccc1F,inactive
4,Cc1ccc(CCNC(=O)c2cc(C)nn2-c2ccccc2)cc1,inactive
5,CCOC(=O)C1CCCN(Cc2cc(Br)c(OC)cc2OC)C1 (stereo unspecified),inactive
6,CC(C)(C)C(=O)Nc1nc(=S)ss1,inactive
7,COc1ccc(NC(=O)CSc2nc3[nH]c(=O)[nH]c(=O)c3s2)cc1OC,inactive
8,COc1cc(C(=O)Nc2ccc(NC(=O)c3ccccc3Cl)nc2)cc(OC)c1OC,inactive
9,Cc1cc(C(N)=O)nn1-c1c(Cl)cc(Cl)cc1Cl,inactive
10,CC(=O)c1c(C)[nH]c(C(=O)NNC(=O)c2ccc(Br)cc2)c1C,inactive
11,COC(=O)C1OC(OC2CC[C@]3(C)C(CC[C@@]4(C)[C@@H]3CC=C3[C@@H]5CC(C)(C)CC[C@]5(C(=O)OC5OC(CO)C(O)C(O)C5O)CC[C@]34C)C2(C)C)C(O)C(O)C1O[C@H]1OCC(O)C(O)C1O (stereo partly specified),inactive
12,O=C(CCCC(=O)N(CC(=O)NC1CCCCC1)c1ccccc1F)Nc1ccccn1,inactive
13,CC1CN(S(=O)(=O)c2ccc(C(=O)Nc3nnc(-c4ccco4)o3)cc2)CC(C)O1 (stereo unspecified),inactive
14,CCOC(=O)CN(C(=O)CN1CCC(n2nnc3cc(C)ccc32)CC1)c1ccccc1,inactive
15,CC(=O)c1ccc(NC(=O)C2(c3ccccc3)CC2(Cl)Cl)cc1 (stereo unspecified),inactive
